Assay outcomes: PubChem BioAssay, National Center for Advancing Translational Sciences (NCATS)
D1 agonist: agonists of human D1 dopamine receptor; P21728; HEK293 T-REx D1 cells, calcium flux, agonist mode; activation, % at 2 µM; 1% of 360,000 active; further: 0% is about no effect
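Tetracycline-induced HEK293 TREx D1 cells, force-coupled to calcium signalling, were dye-loaded with a no-wash calcium kit. Compound was pin-added after a 10 s baseline. Fluorescence was read kinetically at 1 cycle/s for 180 s, with calcium rises flagged as agonism.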
TRHR PAM: allosteric enhancers of human TRH receptor; 0.66% of 360,000 active; enhancement, % at 2 µM; P34981; TRHR cells, fluo-8 calcium fluorescence, EC20 TRH enhancement; in the data active means enhancement above about 30%; further: 0% is about no effect
Target sequence (P34981 whole entry, looked up): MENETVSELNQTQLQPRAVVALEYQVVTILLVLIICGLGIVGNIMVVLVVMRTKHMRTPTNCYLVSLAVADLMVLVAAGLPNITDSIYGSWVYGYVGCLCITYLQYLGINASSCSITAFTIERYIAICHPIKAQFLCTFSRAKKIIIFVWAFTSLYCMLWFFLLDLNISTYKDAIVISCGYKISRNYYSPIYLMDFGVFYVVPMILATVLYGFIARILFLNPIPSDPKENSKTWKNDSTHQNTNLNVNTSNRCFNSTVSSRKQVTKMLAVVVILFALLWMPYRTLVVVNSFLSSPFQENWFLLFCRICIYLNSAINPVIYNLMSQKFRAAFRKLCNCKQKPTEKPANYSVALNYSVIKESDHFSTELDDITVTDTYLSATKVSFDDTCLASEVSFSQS
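TRHR-expressing cells loaded with fluo-8 calcium dye were read kinetically (ex 480/em 530) during compound addition, then stimulated with an EC20 of TRH (10 nM final). Enhancement of the Gq-mediated intracellular calcium response was scored.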
TRHR agonist: TRH receptor (human) agonism. P34981. TRHR cells, calcium flux fluo-8, FDSS agonist mode. activation, % at 2 µM. 0.18% of 360,000 active. AID 493084; further: 0% is about no effect
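TRHR-expressing cells, plated overnight in medium with 10% serum, were loaded with fluo-8 calcium dye at room temperature. After a 10 s baseline, library compound was pin-added and calcium release was recorded kinetically (ex 480/em 530) as agonist response.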
D1 potentiator: human D1 dopamine receptor positive modulation. HEK293 TREx D1 cells, calcium flux, dopamine EC20 potentiation. potentiation, % at 10 µM. 0.036% of 360,000 active. AID 504651; in the data active means potentiation above about 30%; further: 0% is about no effect
D1 antagonist: blocks dopamine activation of the human D1 receptor. P21728. HEK293 TREx D1 cells, calcium flux, dopamine EC80; hits give low values. activity change, negative = inhibition, % at 10 µM. 3.2% of 360,000 active; in the data active means activity change below about -30%; further: on the % scale 0 is the no-effect control and ±100 the full control effect
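Cells carrying a force-coupled, tetracycline-inducible human D1 receptor report calcium flux. Each well gets a 10 s baseline, compound with 180 s monitoring, then an EC80 dopamine stimulus with a second 180 s kinetic read.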
Starred values were filed as active, the others as inactive; . = not tested or not shown. Only some compounds are listed: those with a hit (about 4.6% of all), similar ones and a draw of the others. Unless noted, no stated cut-off is given here; in the data, active means activation above about 30%; inactive means the rest.

SMILES	D1 agonist	TRHR PAM	TRHR agonist	D1 potentiator	D1 antagonist
N/C(Cc1nc(-c2ccc(Br)cc2)cs1)=N\O	2	5	0	7	-47*
O=C1c2ccccc2C(=O)N1CCSC(=S)N1CCOCC1	6	41*	0	3	-4
CCOc1ccc(CCNC(=O)C(C)N2C(=O)CC(C)(C)Sc3ccccc32)cc1 (configuration not stated)	38*	16	0	-9	-1
Cc1nnc(-c2ccccc2)nc1N1CCOCC1	6	-7	4	0	65
Cc1ccc(NC(=O)CNC(=O)N2CC(=O)Nc3ccccc32)cc1F	3	-4	1	-10	-2
CCCCN(CCCC)CC(O)Cn1cc(/C=C/C(=O)c2ccccc2)c2ccccc21 (configuration not stated)	13	1	2	2	-11
Cc1ccc(CC(=O)Nc2ccc([N+](=O)[O-])cc2C)cc1	11	6	-1	-5	-41*
CCc1ccccc1NC(=O)Nc1cccs1	5	-3	0	-5	-9
CCOc1cc(C(=O)Nc2ccc(-c3nc4cc(Cl)ccc4o3)cc2)cc(OCC)c1OCC	1	1	1	-1	-13
CCc1nn(CC(=O)NC2CC2)c(=O)c2cc3c(OC)cccc3n12	0	15	-1	-7	-30
Cc1nnc(NC(=O)CSc2nccn2Cc2ccc(F)cc2)s1	2	-5	0	1	7
CC1(C)CC(=O)C(=CN2CCOCC2)C(=O)C1	7	2	0	-3	2
COC(=O)Cc1c(C)c2ccc(OCC(=O)NC3CCS(=O)(=O)C3)cc2oc1=O (configuration not stated)	1	-6	0	-9	-1
CC(C)(C)NC(=O)C(c1c[nH]c2ccccc12)N(C(=O)Cn1nnc(-c2ccc(Cl)cc2)n1)c1ccccc1F (configuration not stated)	5	-3	0	50*	-7
COc1ccc(CNC(=O)c2ccc(Cn3c(=O)c4cccn4c4cccnc43)cc2)cc1OC	1	6	0	-2	5
COCCNc1c(-c2ccc(O)cc2)nc2ccc(Cl)cn12	0	0	-1	-10	-41*
COc1ccc(CC(=O)Nc2c(C(=O)N3CCN(c4ccccc4OC)CC3)oc3ccccc23)cc1OC	3	-14	0	-4	-6
CCOC(=O)c1c(C)[nH]c(C(=O)OCc2ccccc2F)c1C	31*	19	-1	9	7
Cc1cc(=O)[nH]c(N2CCCNCC2)n1	7	5	0	-1	12
BrC(=C\c1ccccc1)/C=N/N1CCN(c2ccccn2)CC1	3	1	-1	-4	-32*
COCCNC(=O)c1ccc2snnc2c1	2	-1	0	4	3
Cn1cc(C(=O)N2CCN(c3cccc(Cl)c3)CC2)c(=O)c2cc(S(=O)(=O)N3CCCC3)ccc21	0	-8	1	1	-13
COc1ccc(Br)cc1/C=N/n1nnnc1N	-1	6	-2	-4	4
COc1ccc(OCc2nnc(SCC(=O)Nc3ccccc3Cl)o2)cc1	3	0	-2	.	23
O=C(CCCn1c(=O)[nH]c2ccsc2c1=O)N1CCN(c2ccccn2)CC1	0	30*	0	-1	-6
SMILES	D1 agonist	TRHR PAM	TRHR agonist	D1 potentiator	D1 antagonist
NC(=O)CC(NC(=O)Cc1ccc(Br)cc1)c1ccc(N2CCCCCCC2)c([N+](=O)[O-])c1 (configuration not stated)	0	9	-1	-2	-7
COc1ccc(C(=O)n2nc(-c3ccco3)nc2NCc2cccs2)cc1	7	2	1	-2	-1
CC(C)OC(=O)/C(=C\c1ccccc1)NC(=O)c1ccccc1	-1	-4	0	-3	5
C[C@@H](C(=O)Nc1ccc2ccccc2c1)[C@@H]1C[C@@]1(C)[C@@H](NC(=O)c1cnccn1)c1ccccc1	6	4	0	-1	-30*
O=C(Cn1cc(S(=O)(=O)c2ccc(F)cc2)c(=O)c2cc3c(cc21)OCO3)Nc1ccccc1	2	1	2	0	-34*
COc1c2ccc(C(=O)NCCCCc3ccccc3)cc2nn1C	3	4	0	-8	-35*
COc1ccccc1-n1nnnc1SCC(=O)N(C)C1CCS(=O)(=O)C1 (configuration not stated)	1	1	1	0	-38*
Cc1nc(N2CCN(Cc3ccccc3)CC2)nc2c1C(=O)CC(c1ccco1)C2 (configuration not stated)	1	4	0	-3	-32*
Cc1ccc(-c2cc(C(=O)Nc3c(C(=O)c4ccccc4)oc4ccccc34)no2)cc1F	2	-1	-1	-1	0
C=CCN=C1N[C@@H](c2ccc(Br)cc2)C(C(=O)OC)=C(C)N1Cc1ccccc1	31*	-8	1	0	22
Cn1nc(C(=O)NNC(=O)COc2ccccc2)c2ccccc2c1=O	0	-10	1	1	-35*
COc1ccc(NS(=O)(=O)c2ccc(N3CCCCS3(=O)=O)cc2)cc1Cl	20	0	1	0	-30*
O=C(O)c1ccccc1NCc1ccco1	3	-3	0	8	3
Cc1cccc(OCCC(=O)Nc2ccc(F)c(F)c2)c1	9	-5	-1	-6	-38*
O=C(c1ccc2c(c1)OCCO2)N1CCN(Cc2ccccc2)CC1	3	-12	1	-10	-24
COc1cccc(N=Nc2c(N)[nH]n3c(=O)cc(-c4ccccc4)nc23)c1	2	7	0	-5	-40*
COc1ccc(NC(=O)NNC(=O)C(C)Oc2ccc3ccccc3c2)cc1 (configuration not stated)	2	0	0	0	7
Cc1cccc(-n2nnnc2S(C)(=O)=O)c1	4	4	0	-1	-51*
CCOc1ccc(Oc2ccccc2NC(=O)CSCC(=O)Nc2cc(C)on2)cc1	13	-7	0	-6	-44*
Cc1cc(Br)cc(C)c1NC(=O)c1sc2ncn(Cc3cccc(F)c3)c(=O)c2c1C	3	5	1	-6	-15
COc1ccc(S(=O)(=O)CCC(=O)N2CCN(c3ccc(C(C)=O)cc3)CC2)cc1	10	0	0	-11	-39*
CC(NCc1ccc(OCc2ccc(Cl)cc2)cc1)C(O)c1ccccc1 (configuration not stated)	38*	5	1	-5	-5
COc1ccc(N(C)S(=O)(=O)c2cccc(C(=O)NCC3CCCO3)c2)cc1 (configuration not stated)	-1	8	-1	2	-1
Cn1cc(/C=N/n2cnc3scc(-c4ccccc4)c3c2=O)c2ccccc21	3	0	1	-6	-44*
COc1ccc(OC)c(NC(=O)C(NS(=O)(=O)c2ccc3c(c2)CCCC(=O)N3)C(C)C)c1 (configuration not stated)	1	12	0	4	9
